# Experimental data published in ChEMBL document CHEMBL3988442, “University of Dundee, Small-Polar-MMV Screening Library” (2021).
# For some assays here: Potency and affinity values are given separately.
# Assays:
# Parameters in all cases: scale not given: direction of the effect not stated beside the values
# [1] = biological target: Protein translocase subunit SecA (Escherichia coli (strain K12)) (UniProt P10408); experiment: Assay to Identify E. coli SecA ATPase Inhibitors; format: functional; details: 30 µM
# [2] = biological target: T1, Ubiquitin-activating enzyme e1, putative (Leishmania donovani (strain BPK282A1)) (UniProt E9BSI1); experiment: Leishmania donovani Ubiquitin Activating Enzyme (LdE1); format: functional; details: 30 µM
# T1 sequence (whole entry): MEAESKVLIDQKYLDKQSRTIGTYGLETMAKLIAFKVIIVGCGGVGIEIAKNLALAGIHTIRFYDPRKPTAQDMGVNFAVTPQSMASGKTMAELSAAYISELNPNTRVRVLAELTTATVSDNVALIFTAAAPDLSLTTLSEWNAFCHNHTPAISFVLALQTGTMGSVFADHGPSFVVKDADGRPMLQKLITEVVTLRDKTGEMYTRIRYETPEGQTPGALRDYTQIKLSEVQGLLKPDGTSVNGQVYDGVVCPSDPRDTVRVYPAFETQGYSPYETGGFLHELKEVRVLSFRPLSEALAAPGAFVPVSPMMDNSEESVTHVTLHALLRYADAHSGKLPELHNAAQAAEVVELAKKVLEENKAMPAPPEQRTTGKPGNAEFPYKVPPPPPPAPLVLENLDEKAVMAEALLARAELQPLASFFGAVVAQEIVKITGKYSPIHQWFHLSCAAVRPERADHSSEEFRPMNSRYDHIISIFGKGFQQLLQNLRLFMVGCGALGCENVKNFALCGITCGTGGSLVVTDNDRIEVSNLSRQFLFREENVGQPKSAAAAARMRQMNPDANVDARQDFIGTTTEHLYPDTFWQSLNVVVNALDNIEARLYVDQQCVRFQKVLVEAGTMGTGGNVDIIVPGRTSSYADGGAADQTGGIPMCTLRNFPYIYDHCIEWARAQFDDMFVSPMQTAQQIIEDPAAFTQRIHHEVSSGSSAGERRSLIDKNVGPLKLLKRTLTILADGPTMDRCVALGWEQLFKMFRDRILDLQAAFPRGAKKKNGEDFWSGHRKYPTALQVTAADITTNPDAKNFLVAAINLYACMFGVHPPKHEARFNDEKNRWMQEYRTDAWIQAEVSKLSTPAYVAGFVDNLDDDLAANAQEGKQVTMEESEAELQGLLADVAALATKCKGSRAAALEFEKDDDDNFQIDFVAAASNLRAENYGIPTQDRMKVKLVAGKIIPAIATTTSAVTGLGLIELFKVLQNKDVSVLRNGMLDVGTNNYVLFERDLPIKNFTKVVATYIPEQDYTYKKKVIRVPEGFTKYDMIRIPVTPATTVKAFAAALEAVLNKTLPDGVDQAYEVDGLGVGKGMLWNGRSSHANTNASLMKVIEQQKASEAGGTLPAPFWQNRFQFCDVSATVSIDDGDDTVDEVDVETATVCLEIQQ
# [3] = biological target: Sialic acid-binding Ig-like lectin 9 (Homo sapiens) (UniProt Q9Y336); experiment: Hs-Siglec9 ALPHAscreen SOP 20170721; details: 10 µM
# Trypanosoma cruzi = experiment: Trypanosoma cruzi phosphomannomutase and mannose-1-phosphate guanylyltransferase assay; format: functional; details: 10 µM
# [4] = biological target: T2, Arginase-2, mitochondrial (Homo sapiens) (UniProt P78540); experiment: in vitro enzyme assay to detect the production of urea directly proportional to the activity of Arginase II; format: functional; details: 33.3 µM; also: in the data most compounds retested in dose-response had high values
# T2 sequence (whole entry): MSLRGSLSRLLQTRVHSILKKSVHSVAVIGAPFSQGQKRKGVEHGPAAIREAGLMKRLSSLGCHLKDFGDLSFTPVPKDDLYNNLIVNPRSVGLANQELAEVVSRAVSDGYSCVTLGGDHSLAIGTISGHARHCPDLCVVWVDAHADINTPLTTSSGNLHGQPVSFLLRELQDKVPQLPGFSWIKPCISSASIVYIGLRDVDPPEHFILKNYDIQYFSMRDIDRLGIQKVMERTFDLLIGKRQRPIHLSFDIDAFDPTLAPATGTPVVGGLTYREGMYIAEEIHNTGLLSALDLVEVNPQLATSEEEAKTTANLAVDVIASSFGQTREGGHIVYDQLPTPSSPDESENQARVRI
# [5] = biological target: T3, Proteasome subunit beta (Trypanosoma cruzi) (UniProt O96673); experiment: Trypanosoma cruzi proteasome chymotrypsin-like activity (TcProtChymo) assay.; also: in the data most compounds retested in dose-response had high values; format: functional; details: 9.37 µM
# T3 sequence (whole entry): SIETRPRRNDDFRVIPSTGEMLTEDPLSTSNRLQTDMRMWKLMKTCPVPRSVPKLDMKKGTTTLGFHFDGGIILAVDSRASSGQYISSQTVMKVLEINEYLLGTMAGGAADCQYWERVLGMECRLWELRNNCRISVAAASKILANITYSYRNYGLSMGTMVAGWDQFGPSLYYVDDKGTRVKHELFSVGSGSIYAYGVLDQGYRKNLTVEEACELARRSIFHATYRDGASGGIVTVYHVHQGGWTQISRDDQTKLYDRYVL
# Homo sapiens = organism: Homo sapiens; experiment: To identify inhibition of the IFN signalling (Jak-Stat) pathway via expression of an eGFP reporter gene under the control of an IFN-stimulated response element (ISRE) containing MxA promoter.; format: functional; details: 30 µM
# [6] = biological target: T4, Tyrosyl-tRNA synthetase, putative (Trypanosoma cruzi (strain CL Brener)) (UniProt Q4DSP6); experiment: Trypanosoma cruzi tyrosyl tRNA synthetase (TcYRS) _High Tyrosine SOP; format: functional; details: 30 µM; also: in the data most compounds retested in dose-response had high values
# T4 sequence (whole entry): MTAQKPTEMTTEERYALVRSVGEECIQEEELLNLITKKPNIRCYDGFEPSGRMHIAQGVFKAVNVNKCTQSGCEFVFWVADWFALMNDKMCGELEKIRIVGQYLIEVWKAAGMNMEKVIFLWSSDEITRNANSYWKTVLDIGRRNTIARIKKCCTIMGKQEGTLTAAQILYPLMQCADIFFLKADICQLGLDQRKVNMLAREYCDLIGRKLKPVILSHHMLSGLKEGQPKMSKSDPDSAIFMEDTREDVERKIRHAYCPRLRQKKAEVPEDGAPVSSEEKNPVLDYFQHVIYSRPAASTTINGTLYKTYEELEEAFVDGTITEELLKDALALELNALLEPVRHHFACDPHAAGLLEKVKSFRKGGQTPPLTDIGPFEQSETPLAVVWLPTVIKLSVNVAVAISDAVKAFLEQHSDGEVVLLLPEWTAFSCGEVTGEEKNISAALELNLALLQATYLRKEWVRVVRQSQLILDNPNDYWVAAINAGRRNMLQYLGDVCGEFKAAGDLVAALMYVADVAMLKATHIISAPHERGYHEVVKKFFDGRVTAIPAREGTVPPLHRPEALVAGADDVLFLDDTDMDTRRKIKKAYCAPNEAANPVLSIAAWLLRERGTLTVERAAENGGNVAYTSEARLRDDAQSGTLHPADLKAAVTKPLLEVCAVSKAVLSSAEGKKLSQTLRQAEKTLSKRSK
# [7] = biological target: T4, Tyrosyl-tRNA synthetase, putative (Trypanosoma cruzi (strain CL Brener)); experiment: Trypanosoma cruzi tyrosyl tRNA synthetase (TcYRS) SOP; format: functional; details: 30 µM
# [8] = biological target: Chromo domain-containing protein 1 (Saccharomyces cerevisiae (strain ATCC 204508 / S288c) (Baker's yeast)) (UniProt P32657); experiment: ScCHD-1 Enzyme Inhibition Assay; format: functional; details: 30 µM; also: in the data most compounds retested in dose-response had high values
# Chain of Chromo domain-containing protein 1 (Saccharomyces cerevisiae (strain ATCC 204508 / S288c) (Baker's yeast)) (P32657 whole entry, the tested form may be a part): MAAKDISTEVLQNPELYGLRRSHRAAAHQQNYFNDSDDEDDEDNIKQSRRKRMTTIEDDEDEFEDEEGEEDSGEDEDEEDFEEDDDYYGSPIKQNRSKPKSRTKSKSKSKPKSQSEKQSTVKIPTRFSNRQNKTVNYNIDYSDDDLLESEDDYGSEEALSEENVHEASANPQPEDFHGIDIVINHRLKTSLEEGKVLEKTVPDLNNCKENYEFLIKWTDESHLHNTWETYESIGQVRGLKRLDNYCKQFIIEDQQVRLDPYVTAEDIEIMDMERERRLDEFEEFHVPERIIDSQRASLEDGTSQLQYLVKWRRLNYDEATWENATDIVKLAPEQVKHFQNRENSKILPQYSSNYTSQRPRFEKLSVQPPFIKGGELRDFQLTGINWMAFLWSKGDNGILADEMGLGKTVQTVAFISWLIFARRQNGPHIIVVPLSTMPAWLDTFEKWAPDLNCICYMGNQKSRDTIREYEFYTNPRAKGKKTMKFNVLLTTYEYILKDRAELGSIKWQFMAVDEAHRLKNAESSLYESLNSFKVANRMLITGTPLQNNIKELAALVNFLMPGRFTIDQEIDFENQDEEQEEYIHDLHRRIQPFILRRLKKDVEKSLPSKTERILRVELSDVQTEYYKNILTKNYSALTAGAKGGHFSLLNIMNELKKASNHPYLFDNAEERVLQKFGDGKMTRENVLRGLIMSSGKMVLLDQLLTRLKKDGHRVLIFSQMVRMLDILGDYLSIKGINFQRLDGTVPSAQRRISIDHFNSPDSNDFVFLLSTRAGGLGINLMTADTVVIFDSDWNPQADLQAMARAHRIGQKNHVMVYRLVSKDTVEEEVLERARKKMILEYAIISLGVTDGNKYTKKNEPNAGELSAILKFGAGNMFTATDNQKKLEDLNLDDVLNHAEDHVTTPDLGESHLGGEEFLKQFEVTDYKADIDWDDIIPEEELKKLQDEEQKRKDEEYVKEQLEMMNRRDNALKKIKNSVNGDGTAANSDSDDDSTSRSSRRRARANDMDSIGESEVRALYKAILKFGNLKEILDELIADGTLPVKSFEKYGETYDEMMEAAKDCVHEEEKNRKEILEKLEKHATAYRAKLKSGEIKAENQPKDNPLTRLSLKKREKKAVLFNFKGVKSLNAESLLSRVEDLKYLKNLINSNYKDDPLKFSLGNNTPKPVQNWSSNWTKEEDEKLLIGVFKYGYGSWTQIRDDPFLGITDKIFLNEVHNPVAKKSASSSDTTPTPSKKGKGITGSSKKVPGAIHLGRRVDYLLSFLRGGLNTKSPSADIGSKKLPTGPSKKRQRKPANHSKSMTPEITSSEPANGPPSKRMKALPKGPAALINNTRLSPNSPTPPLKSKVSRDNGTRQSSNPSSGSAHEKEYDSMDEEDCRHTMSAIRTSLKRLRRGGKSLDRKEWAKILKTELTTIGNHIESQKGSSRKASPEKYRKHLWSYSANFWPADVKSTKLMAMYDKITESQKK
# Chain of Protein translocase subunit SecA (Escherichia coli (strain K12)) (P10408 whole entry): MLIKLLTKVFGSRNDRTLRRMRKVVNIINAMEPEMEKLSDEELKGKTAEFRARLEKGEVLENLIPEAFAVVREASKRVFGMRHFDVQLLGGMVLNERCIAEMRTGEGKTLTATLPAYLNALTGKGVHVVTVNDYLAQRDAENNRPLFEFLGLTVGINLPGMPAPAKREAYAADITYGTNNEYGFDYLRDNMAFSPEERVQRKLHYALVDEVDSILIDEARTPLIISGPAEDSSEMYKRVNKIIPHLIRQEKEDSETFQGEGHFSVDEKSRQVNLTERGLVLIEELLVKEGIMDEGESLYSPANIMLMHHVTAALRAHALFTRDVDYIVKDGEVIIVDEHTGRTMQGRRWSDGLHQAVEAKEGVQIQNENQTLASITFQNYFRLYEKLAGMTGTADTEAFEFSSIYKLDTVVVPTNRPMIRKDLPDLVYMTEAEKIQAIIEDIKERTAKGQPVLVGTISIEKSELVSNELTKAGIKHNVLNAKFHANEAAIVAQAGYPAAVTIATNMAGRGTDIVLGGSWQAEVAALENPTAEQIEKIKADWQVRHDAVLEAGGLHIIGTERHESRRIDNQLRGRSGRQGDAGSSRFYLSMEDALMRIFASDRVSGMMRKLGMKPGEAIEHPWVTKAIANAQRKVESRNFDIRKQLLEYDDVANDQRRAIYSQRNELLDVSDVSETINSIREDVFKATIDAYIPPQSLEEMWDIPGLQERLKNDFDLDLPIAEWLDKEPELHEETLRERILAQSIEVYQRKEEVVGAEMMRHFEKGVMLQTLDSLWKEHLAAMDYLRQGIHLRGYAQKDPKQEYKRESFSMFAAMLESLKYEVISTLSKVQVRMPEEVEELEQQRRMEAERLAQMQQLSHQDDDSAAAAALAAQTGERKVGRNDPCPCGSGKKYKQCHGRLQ
# Chain of Sialic acid-binding Ig-like lectin 9 (Homo sapiens) (Q9Y336 whole entry): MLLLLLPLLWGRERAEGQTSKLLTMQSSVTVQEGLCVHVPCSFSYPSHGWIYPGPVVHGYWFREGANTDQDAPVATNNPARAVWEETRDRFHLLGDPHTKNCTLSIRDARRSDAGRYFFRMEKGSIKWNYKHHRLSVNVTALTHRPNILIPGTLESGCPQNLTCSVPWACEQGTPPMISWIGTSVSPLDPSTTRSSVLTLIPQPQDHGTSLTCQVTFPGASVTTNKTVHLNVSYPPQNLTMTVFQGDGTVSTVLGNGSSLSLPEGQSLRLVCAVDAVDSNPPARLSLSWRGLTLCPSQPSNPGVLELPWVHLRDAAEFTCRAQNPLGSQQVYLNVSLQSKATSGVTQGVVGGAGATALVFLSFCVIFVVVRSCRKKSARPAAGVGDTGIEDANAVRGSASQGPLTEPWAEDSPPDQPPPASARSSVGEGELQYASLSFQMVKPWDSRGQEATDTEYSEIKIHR
SMILES,Percent Effect [1],Percent Effect [2],Percent Effect [3],Percent Effect (Trypanosoma cruzi),Percent Effect [4],Percent Effect [5],Percent Effect (Homo sapiens),Percent Effect [6],Percent Effect [7],Percent Effect [8]
CCc1nc(C2CCCN2C(=O)c2ccc3c(c2)nc(C)n3C)no1 (stereo not given),-0.423%,-2.67%,4.72%,-2.41%,1.77%,3.31%,7.34%,1.58%,0%,-6.99%
O=C(c1ccc2c(c1)OCO2)N1CCN(c2cnccn2)CC1,-4.95%,12.8%,-0.564%,-1.6%,4.51%,10.2%,16%,5.26%,13.2%,-6.8%
Cc1cc(NC(=O)NCC2CCOC2)no1 (stereo not given),0.735%,10.7%,0.0318%,-6.63%,9.76%,5%,5.61%,4.74%,7.69%,-11.3%
CC(C)CN1CCC2(CCN(Cc3ccsc3)CC2)C1=O,-2.7%,11.7%,1.92%,0.938%,0.913%,6.78%,-29.8%,8.7%,12.5%,1.04%
COCCN1C[C@@H]2CN(C(=O)[C@H]3CCCO3)C[C@@H]2C1=O,0.0627%,16.9%,-1.76%,-6.38%,3.65%,24.5%,7.75%,7.73%,12.5%,-7.63%
CNc1snc(C)c1C(=O)N1CCCC(n2ccnc2C(C)C)C1 (stereo not given),-0.908%,0%,1.03%,2.21%,0.444%,5%,14.7%,1.58%,0%,-1.07%
CCc1nc(CN2CCN(C(=O)C3CCCCC3)CC2)cs1,-3.52%,17.9%,-8.26%,7.23%,1.64%,8.28%,12%,5.26%,20.5%,-7.32%
OC(COCc1ccccc1F)CN1CCc2c(ncn2C2CC2)C1 (stereo not given),-3.46%,-5.33%,7.5%,-4.02%,2.66%,8.06%,10.4%,2.63%,0%,-6.26%
CCn1ccnc1CN1CCCN(C(=O)c2cc(Cl)c[nH]2)CC1,-1.59%,12.8%,9.67%,7.98%,8.61%,1.79%,10.2%,3.35%,22.9%,-8.12%
CCN(C)Cc1cnc(S(=O)(=O)CC)n1CCOC,-9.54%,0%,-2.25%,-3.4%,2.45%,-0.856%,0.566%,1.6%,4.88%,2.11%
CN(C)CC(=O)N1CCC2(CC(=O)N(c3cccc(C#N)c3)C2)C1 (stereo not given),-7.09%,6.49%,-3.56%,-4.58%,-5.67%,13%,3.5%,2.63%,5.13%,-1.61%
